# Assay results taken from PubChem BioAssay AID368 (University of Pittsburgh Molecular Library Screening Center, 2006).
# The whole screen tested about 65,000 compounds, of which about 85 (0.1%) were called active. Shown is part of a subset that was picked to be rich in actives. Unmarked numbers belong to inactive results. Cut-off read from the data, not from the text of the source: active = inhibition above about 50%; inactive = the rest.
# Biological target: M-phase inducer phosphatase 2 (Homo sapiens) (UniProt P30305)
# Sequence (P30305 whole entry, looked up, the tested form may be a part): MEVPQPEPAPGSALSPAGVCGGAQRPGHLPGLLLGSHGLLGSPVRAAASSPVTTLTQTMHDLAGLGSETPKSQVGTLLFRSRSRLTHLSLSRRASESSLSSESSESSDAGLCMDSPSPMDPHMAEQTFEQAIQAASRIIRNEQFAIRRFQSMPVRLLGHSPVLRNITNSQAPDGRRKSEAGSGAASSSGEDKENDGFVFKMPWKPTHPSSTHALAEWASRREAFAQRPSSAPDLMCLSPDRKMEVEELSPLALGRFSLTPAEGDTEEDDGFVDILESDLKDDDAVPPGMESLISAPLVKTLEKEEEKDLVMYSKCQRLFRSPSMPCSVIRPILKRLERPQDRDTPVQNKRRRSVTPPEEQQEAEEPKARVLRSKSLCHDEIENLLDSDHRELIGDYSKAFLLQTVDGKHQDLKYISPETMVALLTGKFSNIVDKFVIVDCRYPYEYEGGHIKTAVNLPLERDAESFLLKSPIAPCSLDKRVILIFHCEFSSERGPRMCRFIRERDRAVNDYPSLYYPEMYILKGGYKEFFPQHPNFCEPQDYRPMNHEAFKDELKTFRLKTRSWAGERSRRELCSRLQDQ
# Test: inhibitors of Cdc25B phosphatase catalytic domain, primary screen, biochemical, OMFP fluorescence (AID 368)
# Conditions: recombinant Cdc25B, OMFP fluorescence Ex485/Em525; hits give high values;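 compounds tested at 10 µM final in the well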
row,SMILES,inhibition
1,CC(Nc1nc(N2CCCC2)nc2ccccc12)c1ccccc1 (stereo not drawn),-6.08%
2,CC(=O)Nc1ccn(Cc2c(F)cccc2Cl)n1,-13%
3,COc1ccc(S(=O)(=O)N(C)CC(=O)Nc2ccc3c(c2)OCCO3)cc1OC,-5.79%
4,COCCN1C(=O)c2oc3c(C)cc(C)cc3c(=O)c2C1c1cccc(O)c1 (stereo not drawn),-0.703%
5,O=C(O)c1cscn1,5.38%
6,CCOC(=O)C(CC)Sc1ncnc2c1nnn2-c1ccc(F)cc1 (stereo not drawn),-12.7%
7,CC1(C)CC(=O)C=C(NCCCNC2CCCCC2)C1,-12.2%
8,Cc1ccsc1C(C(=O)NC1CCCCC1)N(C(=O)Cc1cccs1)C1CC1 (stereo not drawn),4.04%
9,CCOC(=O)CNC(=O)CN1C(=O)CCSc2ccccc21,-0.999%
10,Cc1ccnc(N2CCCC(C(=O)Nc3cc(F)ccc3C)C2)n1 (stereo not drawn),12.7%
11,CCCOP(=O)(c1ccc(N(C)C)cc1)C(O)c1cc(OC)c(OC)c(OC)c1 (stereo not drawn),-0.929%
12,CCn1c(NCCc2ccc(OC)c(OC)c2)nc2c1c(=O)n(C)c(=O)n2C,7.88%
13,CCN(CC)C(=O)C1CCC(C)(C(=O)O)C1(C)C (stereo not drawn),-11.3%
14,Cc1cccc(OCc2nnc(SCc3nc4cc(C(F)(F)F)ccc4c(=O)[nH]3)o2)c1,4.99%
15,CCn1c(SCC(=O)Nc2cccc(F)c2)nnc1-c1cc2cc(Br)ccc2o1,-5.35%
16,CCCCSc1nnc(-c2ccc(C)cc2)o1,-7.53%
17,CC(=O)N1CCN(C(=O)Nc2cccc(C(F)(F)F)c2)CC1,-11.9%
18,Fc1ccccc1C(c1nnnn1Cc1ccc2c(c1)OCO2)N1CCN(Cc2ccccc2)CC1 (stereo not drawn),-4.84%
19,CC1OC2C(OC1C)N(S(C)(=O)=O)CCN2S(C)(=O)=O (stereo not drawn),-4.42%
20,NC(=O)C1CC=CCC1C(=O)OCC(Cl)=C(Cl)Cl (stereo not drawn),-7.55%
21,CCc1c(C)n([O-])c2c([n+]1=O)CCCCC2,-6.36%
22,O=C(CSc1nnc(-c2cccnc2)n1Cc1ccco1)c1ccc(Cl)c(Cl)c1,8.97%
23,CC(=O)Nc1ccc(NS(=O)(=O)c2cc(C)sc2C)cc1,7.75%
24,c1ccc(CSc2nnc(-c3ccco3)c(-c3ccco3)n2)cc1,50.3% (active)

row,SMILES,inhibition
1,CC(=O)Nc1ccc(S(=O)(=O)NCCc2ccccc2)cc1,-7.41%
2,COc1ccccc1C1/C(=C(/O)c2ccc(OC(C)C)cc2)C(=O)C(=O)N1c1cc(C)on1 (stereo not drawn),22%
3,O=C1CCCc2c1[nH]c1ccc(Br)cc21,5.28%
4,CCOC(=O)c1ccc(-c2ccc(C(=O)Nc3cccnc3)o2)cc1,-8.16%
5,CCC(=O)Nc1cccc(NC(=O)CSc2nnnn2C2CCCC2)c1,-2.8%
6,C=CCn1c(SCC(=O)NC23CC4CC(CC(C4)C2)C3)nc(O)cc1=O,2.29%
7,CCCc1cc(=O)oc2c(C)c(O)c(CN3CCCCC3)cc12,-7.47%
8,O=C(Cn1c(-c2ccc(Cl)cc2)noc1=O)N1CCN(c2ccccc2F)CC1,-5.95%
9,COc1ccc(-c2cc3n(n2)CCc2nc4ccccc4n2-3)cc1,-0.418%
10,O/N=C(\c1ccc2c(c1)OCCO2)C1CCCCC1,-1.56%
11,COc1ccccc1Nc1ncnc2c1oc1ccccc12,14.9%
12,O=C(c1ccco1)N1CCN=C1SCc1cccc(Cl)c1,-9.08%
13,O=C(C1CCN(c2nnc(-n3cccc3)s2)CC1)N1CCc2ccccc2C1,-4.75%
14,Cc1noc(/C=C/N(C)C)c1S(=O)(=O)N1CCCC(C(=O)NCc2ccco2)C1 (stereo not drawn),-8.56%
15,COc1cc(OC)c(C(=O)Nc2ccc(N(C)C)cc2)cc1OC,4.05%
16,COCCCN1C(=O)c2ccc(C(=O)Nc3ccc(OC)cc3OC)cc2C1=O,-4.42%
17,CCOc1cc(N2CCOCC2)c(OCC)cc1NC(=O)COc1cccc2cccnc12,-6.8%
18,CN1C(=O)c2ccc(NC(=O)c3c(F)c(F)c(F)c(F)c3F)cc2C1=O,2.43%
19,COC(=O)c1ccc(NC(=O)CN(c2ccc(C)cc2)S(=O)(=O)c2c(C)n[nH]c2C)cc1,5.5%
20,CC1CN(C(=O)c2ccc3c(c2)OCO3)OC(c2ccccc2)O1 (stereo not drawn),-8.81%
21,COc1cccc2c(C)c(C(=O)O)[nH]c12,50.5% (active)
22,O=C(CN1C(=O)C2C3C=CC(C3)C2C1=O)NCCc1ccccc1Cl (stereo not drawn),-3.46%
23,Cc1ccc2c(CSc3nncs3)cc(=O)oc2c1,-6.44%
24,CC1=C(C)CC2C(=O)N(c3cccc4ccccc34)C(=O)C2C1 (stereo not drawn),-7.9%
